Among the data in PMC7862700, “An all-to-all approach to the identification of sequence-specific readers for epigenetic DNA modifications on cytosine” are binding signal values, retold here.

Test in all cases: DAPPL (digital affinity profiling via proximity ligation, sequencing); 10 mM Tris-HCl pH 7.5, 50 mM NaCl, 1 mM DTT, 4% glycerol, room temperature, 30 min; GST-TFs on glutathione beads, 16-mer random dsDNA library, 0.1% formaldehyde crosslink after washing; high values mean tight binding
One test concerns the target T1, FEV (Homo sapiens, UniProt Q99581 1-238).
T1 sequence: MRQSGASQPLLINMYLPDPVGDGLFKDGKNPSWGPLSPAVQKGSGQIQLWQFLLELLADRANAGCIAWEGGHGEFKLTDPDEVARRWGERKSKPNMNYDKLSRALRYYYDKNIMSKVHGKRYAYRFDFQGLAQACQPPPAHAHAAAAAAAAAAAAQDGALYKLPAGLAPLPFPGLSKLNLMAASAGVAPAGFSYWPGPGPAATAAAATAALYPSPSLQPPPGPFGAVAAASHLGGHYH
As to conditions: protein: recombinant; tags: N-terminal GST; dsDNA, one strand shown. An outline of the steps: (§1)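 Binding signal is each hexamer's read frequency for a factor divided by its frequency in the tag-only sample. The factors were GST-fused human transcription factors from yeast, captured on glutathione beads, DNA-barcoded and pooled with that sample. Pools were incubated with 200 nmole of a random double-stranded 16-mer DNA library in Tris/NaCl/DTT/glycerol buffer at room temperature for 30 min, then washed, crosslinked with 0.1% formaldehyde, proximity-ligated with BsaI/T4 ligase (1 h, 37 °C), PCR-amplified and sequenced on an Illumina NextSeq500.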

Another test addresses ETV5 (Homo sapiens, UniProt P41161 1-510). Conditions: protein: recombinant; tags: N-terminal GST; dsDNA, one strand shown. An outline of the steps:
as §1

Another test has as its target HSF1 (Homo sapiens, UniProt Q00613 1-529). Conditions: protein: recombinant; tags: N-terminal GST; chain copies: 3; dsDNA, one strand shown. An outline of the steps:
as §1

The target of another test is T2, SPIC (Homo sapiens, UniProt Q8N5J4 1-248).
T2 sequence: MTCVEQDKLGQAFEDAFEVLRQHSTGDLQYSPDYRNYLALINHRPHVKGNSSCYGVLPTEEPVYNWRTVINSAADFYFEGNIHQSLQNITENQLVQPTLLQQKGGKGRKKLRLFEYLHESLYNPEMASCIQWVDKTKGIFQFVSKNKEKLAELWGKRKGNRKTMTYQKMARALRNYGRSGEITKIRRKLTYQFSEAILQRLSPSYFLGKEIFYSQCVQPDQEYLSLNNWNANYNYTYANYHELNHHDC
Conditions: protein: recombinant; tags: N-terminal GST; dsDNA, one strand shown. An outline of the steps: as §1

The target in another test is ELF4 (Homo sapiens, UniProt Q99607 1-663). As to conditions: protein: recombinant; tags: N-terminal GST; dsDNA, one strand shown. An outline of the steps: as §1
Another test deals with T3, ELK4 (Homo sapiens, UniProt P28324-2 1-405).
T3 sequence: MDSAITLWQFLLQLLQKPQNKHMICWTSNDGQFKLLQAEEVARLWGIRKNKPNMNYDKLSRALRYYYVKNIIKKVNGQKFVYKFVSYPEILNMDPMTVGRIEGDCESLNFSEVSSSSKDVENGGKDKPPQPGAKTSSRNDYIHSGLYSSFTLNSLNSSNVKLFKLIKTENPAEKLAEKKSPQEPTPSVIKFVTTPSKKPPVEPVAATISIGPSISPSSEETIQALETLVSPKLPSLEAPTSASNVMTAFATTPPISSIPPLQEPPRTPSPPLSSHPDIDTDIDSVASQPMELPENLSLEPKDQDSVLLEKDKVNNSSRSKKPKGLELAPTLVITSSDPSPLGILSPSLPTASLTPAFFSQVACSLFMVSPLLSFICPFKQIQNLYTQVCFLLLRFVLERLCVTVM
As to conditions: protein: recombinant; tags: N-terminal GST; dsDNA, one strand shown. In short, it runs like this: as §1

The next test addresses T4, ETV2 (Homo sapiens, UniProt O00321 1-342).
T4 sequence: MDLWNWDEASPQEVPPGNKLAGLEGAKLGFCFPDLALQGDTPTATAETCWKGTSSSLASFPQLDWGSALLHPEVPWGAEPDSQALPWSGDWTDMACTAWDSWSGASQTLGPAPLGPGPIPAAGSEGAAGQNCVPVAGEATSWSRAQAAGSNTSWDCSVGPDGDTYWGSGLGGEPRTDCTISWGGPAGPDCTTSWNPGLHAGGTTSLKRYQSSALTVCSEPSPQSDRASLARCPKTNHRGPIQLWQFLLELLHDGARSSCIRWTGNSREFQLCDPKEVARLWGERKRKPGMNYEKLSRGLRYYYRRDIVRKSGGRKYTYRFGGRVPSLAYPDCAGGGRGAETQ
Conditions: protein: recombinant; tags: N-terminal GST; dsDNA, one strand shown. In short, it runs like this:
as §1

A further test has as its target T5, ELF3 (Homo sapiens, UniProt P78545 1-371).
T5 sequence: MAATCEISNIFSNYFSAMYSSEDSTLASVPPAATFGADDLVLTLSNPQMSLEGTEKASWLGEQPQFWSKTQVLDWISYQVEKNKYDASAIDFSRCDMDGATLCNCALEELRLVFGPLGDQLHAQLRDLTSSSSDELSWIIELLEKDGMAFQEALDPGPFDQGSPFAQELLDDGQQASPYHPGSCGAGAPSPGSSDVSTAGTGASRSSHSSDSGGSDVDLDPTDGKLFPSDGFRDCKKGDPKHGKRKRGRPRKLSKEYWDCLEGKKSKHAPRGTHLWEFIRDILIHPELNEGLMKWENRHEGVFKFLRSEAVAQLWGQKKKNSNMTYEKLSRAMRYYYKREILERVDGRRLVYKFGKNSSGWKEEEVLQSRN
Conditions: protein: recombinant; tags: N-terminal GST; dsDNA, one strand shown. An outline of the steps:
as §1

A further test deals with CRX (Homo sapiens, UniProt O43186 1-299). Conditions: protein: recombinant; tags: N-terminal GST; dsDNA, one strand shown. In short, it runs like this:
as §1

Another test addresses ETV1 (Homo sapiens, UniProt P50549 1-477). Conditions: protein: recombinant; tags: N-terminal GST; dsDNA, one strand shown. In short, it runs like this:
as §1

For a further test, the target named is T6, ERF (Homo sapiens, UniProt P50548 1-548).
T6 sequence: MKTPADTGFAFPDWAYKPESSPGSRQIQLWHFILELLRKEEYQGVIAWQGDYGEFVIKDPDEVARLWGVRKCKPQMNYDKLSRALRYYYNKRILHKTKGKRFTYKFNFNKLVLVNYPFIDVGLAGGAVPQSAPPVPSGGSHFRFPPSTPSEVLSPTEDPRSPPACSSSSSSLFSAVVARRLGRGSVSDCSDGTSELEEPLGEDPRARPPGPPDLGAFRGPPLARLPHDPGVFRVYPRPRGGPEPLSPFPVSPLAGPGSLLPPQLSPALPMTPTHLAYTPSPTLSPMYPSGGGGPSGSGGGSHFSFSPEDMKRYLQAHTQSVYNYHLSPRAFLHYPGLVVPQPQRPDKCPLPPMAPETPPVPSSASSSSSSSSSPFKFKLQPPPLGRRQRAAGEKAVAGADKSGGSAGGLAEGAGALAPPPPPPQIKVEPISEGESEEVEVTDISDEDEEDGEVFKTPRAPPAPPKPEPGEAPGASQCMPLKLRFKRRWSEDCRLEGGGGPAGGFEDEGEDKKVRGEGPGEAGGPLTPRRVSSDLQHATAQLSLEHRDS
Conditions: protein: recombinant; tags: N-terminal GST; dsDNA, one strand shown. An outline of the steps: as §1

The next test has as its target T7, ETV3L (Homo sapiens, UniProt Q6ZN32 1-361).
T7 sequence: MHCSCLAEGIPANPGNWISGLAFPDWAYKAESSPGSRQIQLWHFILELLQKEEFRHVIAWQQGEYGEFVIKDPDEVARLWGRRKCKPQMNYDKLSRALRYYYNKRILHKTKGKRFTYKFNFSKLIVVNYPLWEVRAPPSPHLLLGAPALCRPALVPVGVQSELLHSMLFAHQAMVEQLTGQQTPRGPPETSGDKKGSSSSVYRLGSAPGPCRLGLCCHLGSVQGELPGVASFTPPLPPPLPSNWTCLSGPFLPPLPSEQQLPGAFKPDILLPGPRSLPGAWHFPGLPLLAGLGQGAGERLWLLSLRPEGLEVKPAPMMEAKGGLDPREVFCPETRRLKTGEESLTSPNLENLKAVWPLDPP
As to conditions: protein: recombinant; tags: N-terminal GST; dsDNA, one strand shown. In short, it runs like this:
as §1

A further test has as its target T8, ETS2 (Homo sapiens, UniProt P15036 1-469).
T8 sequence: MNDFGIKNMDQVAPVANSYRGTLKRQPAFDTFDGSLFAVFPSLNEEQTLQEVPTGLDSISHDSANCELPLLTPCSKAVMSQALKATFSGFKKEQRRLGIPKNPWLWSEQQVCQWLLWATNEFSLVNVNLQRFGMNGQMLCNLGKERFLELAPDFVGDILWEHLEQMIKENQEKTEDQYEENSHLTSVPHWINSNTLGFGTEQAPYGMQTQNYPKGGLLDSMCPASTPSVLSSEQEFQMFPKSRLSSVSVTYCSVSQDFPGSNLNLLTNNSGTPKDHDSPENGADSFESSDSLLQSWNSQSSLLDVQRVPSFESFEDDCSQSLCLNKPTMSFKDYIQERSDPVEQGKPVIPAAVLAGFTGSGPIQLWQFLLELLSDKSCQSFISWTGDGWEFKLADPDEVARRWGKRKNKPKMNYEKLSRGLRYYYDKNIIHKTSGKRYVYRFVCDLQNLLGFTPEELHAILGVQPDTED
As to conditions: protein: recombinant; tags: N-terminal GST; dsDNA, one strand shown. An outline of the steps: as §1

Another test has as its target T9, SPDEF (Homo sapiens, UniProt O95238 1-335).
T9 sequence: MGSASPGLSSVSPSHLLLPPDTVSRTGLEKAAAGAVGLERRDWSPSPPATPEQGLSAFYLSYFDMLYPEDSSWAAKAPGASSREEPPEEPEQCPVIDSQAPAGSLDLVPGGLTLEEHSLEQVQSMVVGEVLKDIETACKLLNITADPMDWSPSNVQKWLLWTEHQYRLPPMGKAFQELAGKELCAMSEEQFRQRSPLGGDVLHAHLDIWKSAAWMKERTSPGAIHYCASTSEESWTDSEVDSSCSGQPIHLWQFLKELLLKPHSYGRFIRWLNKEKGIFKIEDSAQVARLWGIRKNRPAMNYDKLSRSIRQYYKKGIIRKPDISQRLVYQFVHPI
As to conditions: protein: recombinant; tags: N-terminal GST; dsDNA, one strand shown. An outline of the steps: as §1

A further test has as its target T10, ETV7 (Homo sapiens, UniProt Q9Y603 1-341).
T10 sequence: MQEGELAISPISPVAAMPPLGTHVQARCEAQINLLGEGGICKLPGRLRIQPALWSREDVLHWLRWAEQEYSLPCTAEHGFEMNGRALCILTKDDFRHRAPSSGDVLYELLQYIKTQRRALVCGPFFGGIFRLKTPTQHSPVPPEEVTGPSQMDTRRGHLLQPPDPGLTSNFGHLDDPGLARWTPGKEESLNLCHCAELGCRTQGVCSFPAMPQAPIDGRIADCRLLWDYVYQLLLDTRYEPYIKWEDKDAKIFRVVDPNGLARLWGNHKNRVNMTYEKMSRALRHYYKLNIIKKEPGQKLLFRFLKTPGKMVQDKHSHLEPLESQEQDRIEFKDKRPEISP
As to conditions: protein: recombinant; tags: N-terminal GST; dsDNA, one strand shown. In short, it runs like this: as §1

The target in a further test is T11, ELF5 (Homo sapiens, UniProt Q9UKW6-2 1-255).
T11 sequence: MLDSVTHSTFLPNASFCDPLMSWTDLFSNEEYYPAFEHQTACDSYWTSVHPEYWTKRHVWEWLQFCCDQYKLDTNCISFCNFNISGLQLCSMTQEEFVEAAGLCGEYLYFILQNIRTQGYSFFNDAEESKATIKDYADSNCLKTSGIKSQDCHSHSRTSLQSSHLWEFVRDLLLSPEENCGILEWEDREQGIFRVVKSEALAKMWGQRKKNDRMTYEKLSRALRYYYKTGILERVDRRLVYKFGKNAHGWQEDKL
Conditions: protein: recombinant; tags: N-terminal GST; dsDNA, one strand shown. In short, it runs like this:
as §1

Another test addresses T12, ETV3 (Homo sapiens, UniProt P41162-2 1-143).
T12 sequence: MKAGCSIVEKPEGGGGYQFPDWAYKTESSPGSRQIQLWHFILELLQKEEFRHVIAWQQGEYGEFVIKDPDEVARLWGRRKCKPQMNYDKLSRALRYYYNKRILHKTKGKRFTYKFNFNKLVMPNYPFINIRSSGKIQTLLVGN
Conditions: protein: recombinant; tags: N-terminal GST; dsDNA, one strand shown. An outline of the steps: as §1

A further test has as its target ETV6 (Homo sapiens, UniProt P41212 1-452). Conditions: protein: recombinant; tags: N-terminal GST; dsDNA, one strand shown. An outline of the steps: as §1

Chain of ETV6 (P41212 whole entry): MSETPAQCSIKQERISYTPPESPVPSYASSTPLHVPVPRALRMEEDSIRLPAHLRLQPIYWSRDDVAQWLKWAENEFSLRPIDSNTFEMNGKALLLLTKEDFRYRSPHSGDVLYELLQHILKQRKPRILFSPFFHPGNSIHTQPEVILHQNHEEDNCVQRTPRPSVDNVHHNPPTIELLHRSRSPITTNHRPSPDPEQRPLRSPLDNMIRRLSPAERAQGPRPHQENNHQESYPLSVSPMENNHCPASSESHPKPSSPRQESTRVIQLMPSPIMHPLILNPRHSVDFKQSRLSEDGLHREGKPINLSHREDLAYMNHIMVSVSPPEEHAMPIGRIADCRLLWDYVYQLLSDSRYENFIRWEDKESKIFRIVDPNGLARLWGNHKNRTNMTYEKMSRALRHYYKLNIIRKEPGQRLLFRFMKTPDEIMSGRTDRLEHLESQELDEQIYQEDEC
Chain of HSF1 (Q00613 whole entry): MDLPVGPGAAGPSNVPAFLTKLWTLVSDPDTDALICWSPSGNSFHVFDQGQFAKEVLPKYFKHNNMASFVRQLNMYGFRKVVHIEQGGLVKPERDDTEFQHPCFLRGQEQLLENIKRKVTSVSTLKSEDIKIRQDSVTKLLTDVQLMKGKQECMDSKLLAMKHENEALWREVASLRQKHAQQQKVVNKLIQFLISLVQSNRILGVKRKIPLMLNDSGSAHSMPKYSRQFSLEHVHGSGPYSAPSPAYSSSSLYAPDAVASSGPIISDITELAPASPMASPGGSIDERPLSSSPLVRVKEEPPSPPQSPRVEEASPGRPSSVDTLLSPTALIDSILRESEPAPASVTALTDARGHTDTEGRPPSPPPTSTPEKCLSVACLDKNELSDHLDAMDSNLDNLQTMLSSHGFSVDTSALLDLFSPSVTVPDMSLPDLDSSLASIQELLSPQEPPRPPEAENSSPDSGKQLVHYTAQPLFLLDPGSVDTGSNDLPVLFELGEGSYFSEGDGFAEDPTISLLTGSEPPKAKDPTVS
Chain of ETV5 (P41161 whole entry): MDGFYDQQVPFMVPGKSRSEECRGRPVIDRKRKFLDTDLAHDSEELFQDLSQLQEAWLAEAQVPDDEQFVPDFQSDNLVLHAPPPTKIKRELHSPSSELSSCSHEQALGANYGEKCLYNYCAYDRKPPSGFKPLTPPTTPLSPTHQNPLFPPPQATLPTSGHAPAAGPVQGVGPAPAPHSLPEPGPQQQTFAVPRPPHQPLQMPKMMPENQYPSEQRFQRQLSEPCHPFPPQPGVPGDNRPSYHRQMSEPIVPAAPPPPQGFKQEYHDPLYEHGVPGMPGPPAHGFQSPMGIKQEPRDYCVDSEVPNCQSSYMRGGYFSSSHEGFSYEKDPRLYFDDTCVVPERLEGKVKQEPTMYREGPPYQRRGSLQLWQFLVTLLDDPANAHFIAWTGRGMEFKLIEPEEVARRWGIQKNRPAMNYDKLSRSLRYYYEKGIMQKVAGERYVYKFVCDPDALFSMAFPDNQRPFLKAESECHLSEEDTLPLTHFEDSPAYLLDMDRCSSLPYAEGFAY
Chain of ELF4 (Q99607 whole entry): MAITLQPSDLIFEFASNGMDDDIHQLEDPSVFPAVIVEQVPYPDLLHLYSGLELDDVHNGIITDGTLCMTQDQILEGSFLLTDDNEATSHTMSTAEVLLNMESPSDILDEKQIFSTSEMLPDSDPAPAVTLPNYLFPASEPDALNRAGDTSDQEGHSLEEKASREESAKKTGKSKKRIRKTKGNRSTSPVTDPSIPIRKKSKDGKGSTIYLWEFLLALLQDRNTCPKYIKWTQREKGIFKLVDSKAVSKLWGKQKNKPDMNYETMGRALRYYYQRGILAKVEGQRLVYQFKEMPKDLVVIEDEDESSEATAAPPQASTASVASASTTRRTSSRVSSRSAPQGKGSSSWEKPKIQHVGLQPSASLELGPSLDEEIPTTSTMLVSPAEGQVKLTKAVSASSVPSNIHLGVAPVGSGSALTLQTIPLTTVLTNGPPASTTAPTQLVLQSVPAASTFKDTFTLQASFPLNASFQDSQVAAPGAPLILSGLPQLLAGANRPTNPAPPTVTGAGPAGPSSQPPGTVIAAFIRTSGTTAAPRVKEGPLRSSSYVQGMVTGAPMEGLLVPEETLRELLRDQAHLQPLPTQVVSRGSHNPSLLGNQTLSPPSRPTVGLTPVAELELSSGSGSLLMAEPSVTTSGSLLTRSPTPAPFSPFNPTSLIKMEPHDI
Chain of ETV1 (P50549 whole entry): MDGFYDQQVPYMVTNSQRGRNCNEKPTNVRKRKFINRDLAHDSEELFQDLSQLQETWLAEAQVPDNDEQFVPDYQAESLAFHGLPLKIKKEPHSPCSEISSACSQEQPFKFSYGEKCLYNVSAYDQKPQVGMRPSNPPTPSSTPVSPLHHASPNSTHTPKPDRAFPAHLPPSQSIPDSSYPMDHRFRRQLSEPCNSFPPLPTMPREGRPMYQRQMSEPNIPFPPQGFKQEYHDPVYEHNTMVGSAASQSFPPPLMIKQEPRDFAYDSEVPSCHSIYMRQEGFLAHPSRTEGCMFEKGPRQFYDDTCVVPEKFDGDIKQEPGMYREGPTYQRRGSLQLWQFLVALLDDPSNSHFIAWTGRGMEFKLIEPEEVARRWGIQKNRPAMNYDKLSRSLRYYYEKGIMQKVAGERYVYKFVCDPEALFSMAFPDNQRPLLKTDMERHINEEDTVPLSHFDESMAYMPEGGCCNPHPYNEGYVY
Chain of CRX (O43186 whole entry): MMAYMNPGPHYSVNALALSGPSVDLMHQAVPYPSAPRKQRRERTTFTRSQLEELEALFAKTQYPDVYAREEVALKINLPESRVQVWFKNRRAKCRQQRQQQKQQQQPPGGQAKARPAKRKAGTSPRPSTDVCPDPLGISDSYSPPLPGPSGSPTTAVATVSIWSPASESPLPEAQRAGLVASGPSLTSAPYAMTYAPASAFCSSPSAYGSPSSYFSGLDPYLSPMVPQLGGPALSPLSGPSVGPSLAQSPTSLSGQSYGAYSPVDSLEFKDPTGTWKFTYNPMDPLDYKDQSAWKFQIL

On to CTTTGG, for which the binding signal in the test with FEV was 1.15 fold enrichment (6-mer frequency, TF over GST control); in the test with ETV5, 1.17 fold enrichment (6-mer frequency, TF over GST control); with HSF1, 1.26 fold enrichment (6-mer frequency, TF over GST control); with SPIC it was 1.17 fold enrichment (6-mer frequency, TF over GST control); with ELF4 it was 1.16 fold enrichment (6-mer frequency, TF over GST control); with ELK4, 1.02 fold enrichment (6-mer frequency, TF over GST control). For the same sequence, the binding signal with ETV2 was 1.27 fold enrichment (6-mer frequency, TF over GST control); in the test with ELF3, 1.23 fold enrichment (6-mer frequency, TF over GST control); with CRX, 1.29 fold enrichment (6-mer frequency, TF over GST control); with ETV1 it was 1.17 fold enrichment (6-mer frequency, TF over GST control); with ERF it was 1.19 fold enrichment (6-mer frequency, TF over GST control); with ETV3L it was 1.18 fold enrichment (6-mer frequency, TF over GST control). Besides, the binding signal with ETS2 is 1.13 fold enrichment (6-mer frequency, TF over GST control); with SPDEF it was 1.09 fold enrichment (6-mer frequency, TF over GST control); with ETV7 it was 1.26 fold enrichment (6-mer frequency, TF over GST control); with ELF5, 1.09 fold enrichment (6-mer frequency, TF over GST control); with ETV3, 1.22 fold enrichment (6-mer frequency, TF over GST control); with ETV6 it was 1.14 fold enrichment (6-mer frequency, TF over GST control).
